What all share (design): scale not given: direction of the effect not stated beside the values
The target in experiment [1] is Protein translocase subunit SecA (Escherichia coli (strain K12)) (UniProt P10408). Briefly: Assay to Identify E. coli SecA ATPase Inhibitors. In kind it is functional. The note with it: 30 µM.
Experiment [2] has as its target T1, Ubiquitin-activating enzyme e1, putative (Leishmania donovani (strain BPK282A1)) (UniProt E9BSI1).
T1 sequence (whole entry): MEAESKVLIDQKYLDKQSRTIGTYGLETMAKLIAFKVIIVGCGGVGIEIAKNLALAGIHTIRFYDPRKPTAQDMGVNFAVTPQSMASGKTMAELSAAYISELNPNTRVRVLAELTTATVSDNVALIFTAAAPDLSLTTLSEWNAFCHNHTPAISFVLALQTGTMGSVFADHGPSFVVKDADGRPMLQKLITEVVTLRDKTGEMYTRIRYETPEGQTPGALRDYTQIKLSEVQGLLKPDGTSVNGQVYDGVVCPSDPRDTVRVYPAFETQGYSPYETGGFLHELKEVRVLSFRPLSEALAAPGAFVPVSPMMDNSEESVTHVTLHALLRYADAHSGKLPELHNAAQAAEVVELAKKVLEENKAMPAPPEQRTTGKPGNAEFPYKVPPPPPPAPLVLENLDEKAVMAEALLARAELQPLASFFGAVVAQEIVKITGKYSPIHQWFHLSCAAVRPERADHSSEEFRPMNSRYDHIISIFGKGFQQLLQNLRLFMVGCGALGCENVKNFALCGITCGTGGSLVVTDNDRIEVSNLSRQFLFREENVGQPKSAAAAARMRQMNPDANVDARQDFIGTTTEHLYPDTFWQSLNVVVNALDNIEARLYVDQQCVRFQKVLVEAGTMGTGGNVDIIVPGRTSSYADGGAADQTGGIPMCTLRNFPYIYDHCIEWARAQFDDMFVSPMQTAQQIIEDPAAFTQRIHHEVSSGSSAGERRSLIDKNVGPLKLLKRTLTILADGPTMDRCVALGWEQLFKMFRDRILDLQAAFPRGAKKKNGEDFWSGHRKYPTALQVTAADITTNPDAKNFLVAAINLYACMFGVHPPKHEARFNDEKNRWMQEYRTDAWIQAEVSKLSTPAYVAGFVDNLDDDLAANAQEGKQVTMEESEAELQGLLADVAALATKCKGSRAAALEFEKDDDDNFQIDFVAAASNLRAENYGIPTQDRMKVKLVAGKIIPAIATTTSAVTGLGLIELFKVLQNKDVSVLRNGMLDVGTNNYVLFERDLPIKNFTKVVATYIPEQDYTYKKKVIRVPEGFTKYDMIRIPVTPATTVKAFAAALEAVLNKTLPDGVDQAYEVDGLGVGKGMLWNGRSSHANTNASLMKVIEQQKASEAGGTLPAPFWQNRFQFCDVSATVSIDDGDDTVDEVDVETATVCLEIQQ
Put plainly: Leishmania donovani Ubiquitin Activating Enzyme (LdE1). It is filed as functional. The note with it: 30 µM.

Experiment [3] concerns the target AMP-activated protein kinase, AMPK (Homo sapiens) (UniProt P54646+O43741+P54619+Q9UGJ0+Q9Y478+Q13131+Q9UGI9). Put plainly: AMP-dependent Kinase enzyme assay. An in vitro enzyme assay that detects ADP turnover that is directly proportional to AMPK activity. This uses naive AMPK that is activated during the assay with MK-8722. It is filed as functional. The following applies: 30 µM.

For experiment [4], the target named is Sialic acid-binding Ig-like lectin 9 (Homo sapiens) (UniProt Q9Y336). Put plainly: Hs-Siglec9 ALPHAscreen SOP 20170721. The note with it: 10 µM.
Sequence of Sialic acid-binding Ig-like lectin 9 (Homo sapiens) (Q9Y336 whole entry): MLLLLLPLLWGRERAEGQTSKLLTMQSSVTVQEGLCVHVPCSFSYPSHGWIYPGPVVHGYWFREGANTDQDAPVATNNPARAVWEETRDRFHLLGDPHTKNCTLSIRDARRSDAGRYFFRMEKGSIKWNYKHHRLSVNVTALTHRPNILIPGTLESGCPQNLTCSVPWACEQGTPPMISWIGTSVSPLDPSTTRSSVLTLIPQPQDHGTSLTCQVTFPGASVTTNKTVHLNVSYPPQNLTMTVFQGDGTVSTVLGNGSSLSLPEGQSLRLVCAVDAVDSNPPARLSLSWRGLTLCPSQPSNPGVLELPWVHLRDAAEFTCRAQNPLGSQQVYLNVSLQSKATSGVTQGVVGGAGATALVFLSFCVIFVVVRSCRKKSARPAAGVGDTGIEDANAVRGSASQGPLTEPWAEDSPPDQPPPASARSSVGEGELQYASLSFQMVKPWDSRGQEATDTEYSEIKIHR
The next experiment deals with Trypanosoma cruzi. Briefly: Trypanosoma cruzi phosphomannomutase and mannose-1-phosphate guanylyltransferase assay. The following applies: 10 µM. In kind it is functional.
Experiment [5] addresses T2, Arginase-2, mitochondrial (Homo sapiens) (UniProt P78540).
T2 sequence (whole entry): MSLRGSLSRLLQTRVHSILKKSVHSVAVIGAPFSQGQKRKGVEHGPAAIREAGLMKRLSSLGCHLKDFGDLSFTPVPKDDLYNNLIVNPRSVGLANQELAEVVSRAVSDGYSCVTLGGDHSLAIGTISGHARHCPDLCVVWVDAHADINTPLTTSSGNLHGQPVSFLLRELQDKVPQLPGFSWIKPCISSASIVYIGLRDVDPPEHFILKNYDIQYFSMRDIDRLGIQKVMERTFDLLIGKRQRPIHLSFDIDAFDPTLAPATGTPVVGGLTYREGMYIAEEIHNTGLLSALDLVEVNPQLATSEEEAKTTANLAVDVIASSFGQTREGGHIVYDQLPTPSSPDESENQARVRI
Put plainly: in vitro enzyme assay to detect the production of urea directly proportional to the activity of Arginase II. Note: in the data most compounds retested in dose-response had high values. It is filed as functional. The following applies: 33.3 µM.

Experiment [6] deals with T3, Proteasome subunit beta (Trypanosoma cruzi) (UniProt O96673).
T3 sequence (whole entry): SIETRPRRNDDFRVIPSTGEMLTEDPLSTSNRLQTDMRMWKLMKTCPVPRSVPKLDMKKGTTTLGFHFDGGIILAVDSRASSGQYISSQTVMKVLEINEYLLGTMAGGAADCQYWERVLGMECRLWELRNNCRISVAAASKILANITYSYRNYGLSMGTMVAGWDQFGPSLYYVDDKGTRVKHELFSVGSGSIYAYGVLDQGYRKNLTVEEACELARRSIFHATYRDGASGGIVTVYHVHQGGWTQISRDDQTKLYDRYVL
Put plainly: Trypanosoma cruzi proteasome chymotrypsin-like activity (TcProtChymo) assay. Note: in the data most compounds retested in dose-response had high values. In kind it is functional. The following applies: 9.37 µM.

The species named for a further experiment is Homo sapiens. Briefly: To identify inhibition of the IFN signalling (Jak-Stat) pathway via expression of an eGFP reporter gene under the control of an IFN-stimulated response element (ISRE) containing MxA promoter. The note with it: 30 µM. It is filed as functional. On the technique in general: Reporter assays use an easily measured gene product as a stand-in for the process of interest.

For experiment [7], the target named is T4, Tyrosyl-tRNA synthetase, putative (Trypanosoma cruzi (strain CL Brener)) (UniProt Q4DSP6).
T4 sequence (whole entry): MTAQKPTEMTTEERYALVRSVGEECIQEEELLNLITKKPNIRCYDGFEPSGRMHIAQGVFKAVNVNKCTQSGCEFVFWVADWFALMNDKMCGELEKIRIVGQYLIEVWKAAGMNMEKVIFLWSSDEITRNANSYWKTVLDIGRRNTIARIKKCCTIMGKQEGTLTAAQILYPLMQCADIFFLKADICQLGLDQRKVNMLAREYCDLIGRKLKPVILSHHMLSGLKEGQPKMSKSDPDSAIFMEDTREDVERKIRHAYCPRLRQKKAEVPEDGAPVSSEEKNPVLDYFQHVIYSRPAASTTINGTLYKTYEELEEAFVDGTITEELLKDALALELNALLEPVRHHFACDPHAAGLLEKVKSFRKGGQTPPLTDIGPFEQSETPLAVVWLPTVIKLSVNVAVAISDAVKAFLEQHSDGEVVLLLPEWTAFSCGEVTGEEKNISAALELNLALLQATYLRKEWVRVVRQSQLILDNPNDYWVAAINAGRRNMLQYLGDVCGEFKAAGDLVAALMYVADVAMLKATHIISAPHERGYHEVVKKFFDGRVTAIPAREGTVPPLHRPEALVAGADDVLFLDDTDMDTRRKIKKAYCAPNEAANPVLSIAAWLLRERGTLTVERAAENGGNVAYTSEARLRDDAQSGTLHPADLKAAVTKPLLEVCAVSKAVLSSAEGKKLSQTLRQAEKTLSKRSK
Briefly: Trypanosoma cruzi tyrosyl tRNA synthetase (TcYRS) _High Tyrosine SOP. Note: in the data most compounds retested in dose-response had high values. The note with it: 30 µM. In kind it is functional.

The target in experiment [8] is T4, Tyrosyl-tRNA synthetase, putative (Trypanosoma cruzi (strain CL Brener)). Put plainly: Trypanosoma cruzi tyrosyl tRNA synthetase (TcYRS) SOP. In kind it is functional. The following applies: 30 µM.
Experiment [9] addresses Chromo domain-containing protein 1 (Saccharomyces cerevisiae (strain ATCC 204508 / S288c) (Baker's yeast)) (UniProt P32657). Put plainly: ScCHD-1 Enzyme Inhibition Assay. Note: in the data most compounds retested in dose-response had high values. In kind it is functional. The following applies: 30 µM.

For some of these results: Potency and affinity values are given separately.

Sequence of Protein translocase subunit SecA (Escherichia coli (strain K12)) (P10408 whole entry): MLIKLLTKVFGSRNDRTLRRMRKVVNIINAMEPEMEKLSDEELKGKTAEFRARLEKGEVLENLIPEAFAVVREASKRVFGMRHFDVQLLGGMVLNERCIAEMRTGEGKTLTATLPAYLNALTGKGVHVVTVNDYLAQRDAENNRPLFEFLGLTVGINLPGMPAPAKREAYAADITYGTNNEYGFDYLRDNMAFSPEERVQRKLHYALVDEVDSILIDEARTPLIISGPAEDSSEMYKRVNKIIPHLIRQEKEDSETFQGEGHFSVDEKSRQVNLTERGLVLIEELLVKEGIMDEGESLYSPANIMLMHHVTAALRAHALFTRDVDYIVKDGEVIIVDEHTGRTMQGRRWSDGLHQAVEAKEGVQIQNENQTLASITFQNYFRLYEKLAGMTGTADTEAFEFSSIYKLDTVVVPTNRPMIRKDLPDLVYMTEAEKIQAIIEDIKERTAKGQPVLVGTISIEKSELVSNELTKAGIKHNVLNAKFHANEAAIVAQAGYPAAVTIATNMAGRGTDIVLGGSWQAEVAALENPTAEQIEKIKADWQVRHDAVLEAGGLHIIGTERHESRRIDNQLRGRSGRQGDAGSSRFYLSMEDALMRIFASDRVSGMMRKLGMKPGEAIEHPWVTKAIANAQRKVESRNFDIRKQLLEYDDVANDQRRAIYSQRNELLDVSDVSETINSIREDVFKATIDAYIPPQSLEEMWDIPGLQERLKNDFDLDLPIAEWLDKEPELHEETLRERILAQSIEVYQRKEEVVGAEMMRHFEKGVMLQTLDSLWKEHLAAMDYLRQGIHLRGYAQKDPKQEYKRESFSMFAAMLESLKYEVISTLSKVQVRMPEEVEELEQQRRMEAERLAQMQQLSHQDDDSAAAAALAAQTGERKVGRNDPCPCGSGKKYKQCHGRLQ
Sequence of Chromo domain-containing protein 1 (Saccharomyces cerevisiae (strain ATCC 204508 / S288c) (Baker's yeast)) (P32657 whole entry, the tested form may be a part): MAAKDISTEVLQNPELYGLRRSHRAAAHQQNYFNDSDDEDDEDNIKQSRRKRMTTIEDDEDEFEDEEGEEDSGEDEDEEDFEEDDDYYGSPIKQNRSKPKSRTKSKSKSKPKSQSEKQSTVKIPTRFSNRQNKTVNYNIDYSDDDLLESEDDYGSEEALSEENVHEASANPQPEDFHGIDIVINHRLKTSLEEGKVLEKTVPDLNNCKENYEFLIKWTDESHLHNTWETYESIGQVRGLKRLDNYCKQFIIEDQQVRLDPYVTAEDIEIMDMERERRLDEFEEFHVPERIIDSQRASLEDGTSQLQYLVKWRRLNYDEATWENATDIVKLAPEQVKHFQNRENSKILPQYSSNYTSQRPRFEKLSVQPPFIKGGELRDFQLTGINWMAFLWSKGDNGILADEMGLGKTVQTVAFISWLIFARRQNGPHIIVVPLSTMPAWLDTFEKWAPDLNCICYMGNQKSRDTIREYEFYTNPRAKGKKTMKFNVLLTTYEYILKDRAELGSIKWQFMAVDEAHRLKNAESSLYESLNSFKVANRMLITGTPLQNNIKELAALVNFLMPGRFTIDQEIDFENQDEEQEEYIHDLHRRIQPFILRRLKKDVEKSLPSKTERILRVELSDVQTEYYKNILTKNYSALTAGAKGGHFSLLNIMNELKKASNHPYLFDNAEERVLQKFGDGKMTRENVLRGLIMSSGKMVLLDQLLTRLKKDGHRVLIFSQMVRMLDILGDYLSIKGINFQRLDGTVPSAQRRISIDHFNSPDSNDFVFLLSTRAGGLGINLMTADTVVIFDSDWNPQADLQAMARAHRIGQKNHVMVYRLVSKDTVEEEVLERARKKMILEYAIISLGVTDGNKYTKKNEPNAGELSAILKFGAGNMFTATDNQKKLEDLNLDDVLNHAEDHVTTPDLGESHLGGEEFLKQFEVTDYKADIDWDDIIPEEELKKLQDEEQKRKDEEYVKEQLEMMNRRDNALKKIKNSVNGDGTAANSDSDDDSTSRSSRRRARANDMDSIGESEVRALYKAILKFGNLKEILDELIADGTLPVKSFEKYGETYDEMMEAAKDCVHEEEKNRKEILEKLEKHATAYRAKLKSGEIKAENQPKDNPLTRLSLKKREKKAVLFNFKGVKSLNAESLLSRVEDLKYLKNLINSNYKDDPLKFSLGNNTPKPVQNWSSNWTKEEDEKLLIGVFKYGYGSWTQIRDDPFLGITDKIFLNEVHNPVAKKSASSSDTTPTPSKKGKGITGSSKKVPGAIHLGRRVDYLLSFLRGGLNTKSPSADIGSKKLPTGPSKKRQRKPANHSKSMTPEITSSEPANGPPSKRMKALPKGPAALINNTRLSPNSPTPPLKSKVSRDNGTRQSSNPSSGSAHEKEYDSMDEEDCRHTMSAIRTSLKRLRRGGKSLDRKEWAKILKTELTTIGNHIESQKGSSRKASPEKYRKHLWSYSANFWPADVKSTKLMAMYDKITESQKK

On to `CN(C)C(=O)CN1CCC2(CCCN(Cc3cccn3C)C2)C1=O` (stereo unspecified), for which the Percent Effect in experiment [1] was -6.92%; in experiment [2] it was 10.7%; in experiment [3], 0.926%; in experiment [4], -7.4%; in the experiment on Trypanosoma cruzi, -5.12%; in experiment [5], -3.96%. The Percent Effect in experiment [6] was 18.2%; in the experiment filed under Homo sapiens, 10.5%; in experiment [7] it was 1.06%; in [8], 1.28%; in [9] it was -7.43%.

Consider `Cc1occc1C(=O)N1CCOCC2(CCN(Cc3nccs3)C2)C1` (stereo unspecified), for which the Percent Effect is -0.601% in experiment [1]; 2.6% in [2]; 0.286% in experiment [3]; 7.22% in [4]; -0.688% in the experiment with Trypanosoma cruzi; 5.52% in experiment [5]. For the same compound, the Percent Effect was 9.82% in experiment [6]; -13.2% in the experiment listed under Homo sapiens; -3.23% in experiment [7]; -6.17% in experiment [8]; 2.92% in experiment [9].

On to `COc1ccccc1CNC(=O)N1CCCC(NS(C)(=O)=O)C1` (stereo unspecified), for which the Percent Effect was -6.57% in experiment [1]; -15.6% in experiment [2]; -5.52% in experiment [3]; -17.1% in experiment [4]; -3.82% with Trypanosoma cruzi; -2.74% in experiment [5]. For the same compound, the Percent Effect was 12.8% in experiment [6]; 24% in the experiment listed under Homo sapiens; -25.7% in experiment [7]; 7.06% in experiment [8]; -22.9% in [9].

On to `O=C(CCOc1cccc(F)c1)N1CCCC(n2cncn2)C1` (stereo unspecified), for which the Percent Effect in [1] was -2.79%; in experiment [2] it was 1.27%; in experiment [3] it was 7.42%; in experiment [4] it was 3.23%; in the experiment with Trypanosoma cruzi, -1.95%; in experiment [5] it was 4.95%. Besides, the Percent Effect in experiment [6] was 6%; in the experiment listed under Homo sapiens it was 2.52%; in [7], 2.08%; in [8], 7.59%; in experiment [9] it was -10.2%.

For `NC(=O)C(CNC(=O)Cc1ccc(F)cc1)Cc1ccc(F)cc1` (stereo unspecified), the Percent Effect in experiment [1] is -4.48%; in experiment [2], 2.63%; in [3] it was -46.9%; in experiment [4], -3.44%; with Trypanosoma cruzi, -4.19%; in [5], 0%. In addition, the Percent Effect in [6] is 11.4%; in the experiment filed under Homo sapiens, 19.6%; in [7], 0%; in experiment [8] it was 0%; in experiment [9], -3.68%.

With `COc1c(CNCC(O)c2cccc(F)c2)c(C(C)C)nn1C` (stereo unspecified), the Percent Effect in [1] is 2.75%; in experiment [2], 10.4%; in experiment [3], -6.14%; in [4] it was -13.3%; with Trypanosoma cruzi, -4.6%; in [5], -0.21%. Further, the Percent Effect in experiment [6] was 18.7%; in the experiment filed under Homo sapiens, 5.92%; in [7] it was 9.52%; in [8], 14.1%; in experiment [9], -15.9%.

As for `O=C(N1CCOCC1)[C@@]12CCO[C@@H]1CCN(CC1CCCCC1)C2`, the Percent Effect in experiment [1] is -4.88%; in experiment [2] it was -1.33%; in [3] it was 2.35%; in [4], -2.81%; in the experiment with Trypanosoma cruzi it was -5.3%; in [5] it was -10%. In addition, the Percent Effect in experiment [6] was 7.58%; in the experiment listed under Homo sapiens, 12.3%; in experiment [7], -3.17%; in experiment [8], -10.3%; in experiment [9], -2.92%.

Turning to `Cc1cnn(CC2CN(Cc3nnc(C4CC4)o3)CCO2)c1` (stereo unspecified), the Percent Effect in [1] was -7.99%; in [2], 5.41%; in experiment [3], 87.3%; in experiment [4], 7.35%; in the experiment on Trypanosoma cruzi, -4.18%; in [5], -4.99%. For the same compound, the Percent Effect was -1.26% in experiment [6]; 8.17% in the experiment listed under Homo sapiens; 1.98% in [7]; 3.66% in [8]; 7.2% in [9].

`CN(c1cccnn1)C1CCN(C(=O)c2ccc3c(c2)COC3)CC1`: the Percent Effect in experiment [1] was -7.72%; in experiment [2], -44.2%; in experiment [3], 15.1%; in experiment [4] it was 5.38%; with Trypanosoma cruzi it was 0.187%; in [5], 2.85%. In addition, the Percent Effect was 5.41% in [6]; 9.98% in the experiment filed under Homo sapiens; 6.8% in [7]; 12.2% in experiment [8]; -5.25% in [9].

In the case of `O=C(c1ccc(F)cc1)N1C[C@@H]2OCCN(c3ncccn3)[C@@H]2C1`, the Percent Effect is -5.16% in experiment [1]; 5.33% in [2]; 3.73% in experiment [3]; 9.86% in [4]; -5.02% in the experiment on Trypanosoma cruzi; -19.9% in experiment [5]. In addition, the Percent Effect in [6] is 5.98%; in the experiment filed under Homo sapiens, -2.35%; in [7] it was 2.08%; in experiment [8], 15%; in experiment [9], -9.01%.

`Cc1ccc(C(=O)N2CCN(CC(O)c3ccc(F)cc3)CC2)s1` (stereo unspecified): the Percent Effect in experiment [1] is -2.93%; in [2] it was 7.89%; in experiment [3], 6.49%; in experiment [4], 18.1%; in the experiment on Trypanosoma cruzi, -0.564%; in experiment [5], 0.766%. Also, the Percent Effect in experiment [6] is 4.34%; in the experiment listed under Homo sapiens it was 13.7%; in experiment [7], 5.39%; in experiment [8], 9.76%; in experiment [9], -0.68%.

Values taken from ChEMBL document CHEMBL3988442, “University of Dundee, Small-Polar-MMV Screening Library” (2021).
